Our source for the growth values is PubChem BioAssay (NCI).

Some test systems named below: NCI-H23 lung; NCI-H226 lung; NCI-H322M lung; HOP-62 NSCLC; NCI-H460 lung; HOP-92 NSCLC; NCI-H522 lung; A549/ATCC NSCLC; 786-0 renal; COLO 205 colon; DU-145 prostate; K-562 leukemia; MALME-3M melanoma; MDA-MB-231 breast; RXF 393 renal; SF-268 CNS; SF-539 CNS; UACC-257 melanoma; M14 melanoma.
Common to all, as to assay: NCI-60 one-dose screen, 48 h (100 = growth as untreated, 0 = no growth, -100 = all killed)
Conditions in all cases: 10 µM unless noted

Compounds without any hit were thinned out: in the full panel of roughly 83,000, 20% have a hit.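 The endpoint reported here, percent growth, reads 100 for growth as untreated, 0 for no net growth and -100 for all cells dead.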 A number with no mark means an inactive call. Calls of active or inactive are those of the source. The calls were made as follows: active = growth percent below 10; inactive = the rest.

Regarding `CCCCNCC(O)c1cc2c(Cl)cc(Cl)cc2c2cc(C(F)(F)F)ccc12` (configuration not stated), the growth is -72.9% (active) in the assay on NCI-H23 lung; -69.4% (active) with NCI-H226 lung; -82.8% (active) with NCI-H322M lung; -80.8% (active) in the assay with HOP-62 NSCLC; -73.9% (active) with NCI-H460 lung; -89.5% (active) in the assay with HOP-92 NSCLC. The growth in the assay with NCI-H522 lung was -78.7% (active); in the assay with A549/ATCC NSCLC it was -83.3% (active); with 786-0 renal, -71.2% (active); with COLO 205 colon, -76.8% (active); with DU-145 prostate, -98% (active); in the assay with K-562 leukemia, -69.1% (active). Further, the growth with MALME-3M melanoma was -60.8% (active); in the assay on MDA-MB-231 breast, -74.8% (active); with RXF 393 renal, -94.7% (active); with SF-268 CNS, -80.5% (active); with SF-539 CNS, -81.7% (active); in the assay with UACC-257 melanoma, -72.4% (active). Moreover, in the assay on M14 melanoma, the growth was -86.5% (active).
As to `COc1ccc(/C=C/C(=O)c2ccc(NC(=O)CSc3nnc(-c4ccc(Cl)cc4)n3-c3ccccc3)cc2)cc1`, the growth in the assay on NCI-H23 lung is 92.4%; in the assay with NCI-H226 lung it was 104%; with NCI-H322M lung, 106%; with HOP-62 NSCLC, 103%; in the assay on NCI-H460 lung, 104%; in the assay on HOP-92 NSCLC it was 107%. Also, the growth in the assay with NCI-H522 lung is 84.6%; with A549/ATCC NSCLC it was 74%; in the assay on 786-0 renal, 98%; in the assay on COLO 205 colon, 106%; in the assay with DU-145 prostate, 106%; in the assay on K-562 leukemia, 80.1%. The growth with MALME-3M melanoma was 118%; with MDA-MB-231 breast, 91%; with RXF 393 renal it was 104%; in the assay on SF-268 CNS, 96.1%; in the assay on SF-539 CNS it was 109%; in the assay with UACC-257 melanoma, 86.7%. For the same compound, the growth in the assay on M14 melanoma was 91.9%.
Consider `Oc1[nH]c2ccccc2c1/C=c1/ccc2c(c1)N=C(c1ccc(C(F)(F)F)cc1)N=2`, for which the growth in the assay with NCI-H23 lung was 67%; with NCI-H226 lung it was 89.6%; in the assay with NCI-H322M lung it was 76.8%; with HOP-62 NSCLC, 71.6%; in the assay with NCI-H460 lung, 41.1%; in the assay on HOP-92 NSCLC, 57.4%. Further, the growth with NCI-H522 lung is 40.7%; in the assay on A549/ATCC NSCLC it was 50%; in the assay with 786-0 renal, 6.1% (active); with COLO 205 colon, 78.8%; in the assay with DU-145 prostate, 63.1%; in the assay with K-562 leukemia it was 14.6%. In addition, the growth with MALME-3M melanoma is 74.2%; in the assay on MDA-MB-231 breast, 46.6%; in the assay on RXF 393 renal, -37.2% (active); with SF-268 CNS, 68.7%; in the assay with SF-539 CNS, 67.4%; in the assay on UACC-257 melanoma, 67.4%. The growth in the assay on M14 melanoma is 44.6%.
`CC(=O)O[C@H]1[C@H](CC#CC#CC[C@@H]2C[C@]3(C)[C@H]4CC=C5[C@H]6[C@@H](C)[C@H](C)CC[C@]6(C(=O)NCCN(CCN)CCN)CC[C@@]5(C)[C@]4(C)CC[C@H]3C(C)(C)[C@H]2OC(C)=O)C[C@]2(C)[C@H]3CC=C4[C@H]5[C@@H](C)[C@H](C)CC[C@]5(C(=O)NCCN(CCN)CCN)CC[C@@]4(C)[C@]3(C)CC[C@H]2C1(C)C`: the growth in the assay with NCI-H23 lung was 11.9%; with NCI-H226 lung, 69.5%; in the assay on NCI-H322M lung, 63.3%; in the assay on HOP-62 NSCLC, 87.1%; with NCI-H460 lung it was 80.5%; in the assay with HOP-92 NSCLC, 48.6%. For the same compound, the growth was 15.2% with NCI-H522 lung; 43% in the assay with A549/ATCC NSCLC; 82.8% in the assay with 786-0 renal; 78% with COLO 205 colon; 86% in the assay with DU-145 prostate; 18.3% with K-562 leukemia. In addition, the growth was 67.8% in the assay on MALME-3M melanoma; 59.6% in the assay with MDA-MB-231 breast; 57.9% in the assay on RXF 393 renal; 87.1% with SF-268 CNS; 84.2% with SF-539 CNS; 96% with UACC-257 melanoma. Besides, in the assay with M14 melanoma, the growth is 63.1%.
Consider `COc1ccc(Sc2[nH]c(C=O)c3ccccc23)cc1`, for which the growth with NCI-H23 lung is 73.3%; in the assay with NCI-H226 lung, 72.5%; with NCI-H322M lung, 46.8%; in the assay with HOP-62 NSCLC, 71%; with NCI-H460 lung it was 6.72% (active); in the assay with HOP-92 NSCLC, 53.8%. Also, the growth in the assay on NCI-H522 lung was 75.2%; with A549/ATCC NSCLC, 34.5%; in the assay with 786-0 renal, 70.1%; in the assay with COLO 205 colon it was -0.0496% (active); in the assay with DU-145 prostate, 74.6%; with K-562 leukemia, -0.59% (active). Further, the growth in the assay with MALME-3M melanoma is 91.8%; in the assay on MDA-MB-231 breast, 49.3%; with RXF 393 renal, 6.64% (active); in the assay on SF-268 CNS, 78%; in the assay with SF-539 CNS, 64.9%; with UACC-257 melanoma, 91.4%. Moreover, the growth with M14 melanoma was 76.6%.
In the case of `Cn1c(=O)c2c3c(oc2c2ccccc21)C(=O)c1ccccc1C3=O`, the growth in the assay on NCI-H23 lung was 78.3%; in the assay on NCI-H226 lung it was 73.2%; with NCI-H322M lung it was 96.2%; in the assay with HOP-62 NSCLC it was 81.8%; in the assay with NCI-H460 lung it was 78.5%; in the assay on HOP-92 NSCLC, 101%. The growth in the assay with NCI-H522 lung was 50.6%; in the assay with A549/ATCC NSCLC it was 81.7%; with 786-0 renal, 107%; in the assay with COLO 205 colon, 74.5%; in the assay with DU-145 prostate, 91%; in the assay with K-562 leukemia, 68.8%. The growth with MALME-3M melanoma was 113%; in the assay on MDA-MB-231 breast it was 11.5%; with RXF 393 renal, 101%; in the assay on SF-268 CNS, 95.3%; with SF-539 CNS, 97.2%; in the assay with UACC-257 melanoma, 106%. The growth with M14 melanoma is 85.6%.
For `Cc1ccc(N2C3c4ccccc4N(S(=O)(=O)c4ccc(C)cc4)C2c2ccccc2N3S(=O)(=O)c2ccc(C)cc2)cc1`, the growth in the assay on NCI-H23 lung is 99.9%; in the assay with NCI-H226 lung, 94.3%; in the assay with NCI-H322M lung, 106%; in the assay on HOP-62 NSCLC, 107%; in the assay with NCI-H460 lung it was 99.5%; with HOP-92 NSCLC, 101%. Besides, the growth in the assay on NCI-H522 lung is 106%; in the assay on A549/ATCC NSCLC, 97.1%; in the assay with 786-0 renal, 112%; with COLO 205 colon it was 115%; in the assay on DU-145 prostate, 104%; in the assay on K-562 leukemia, 90.4%. The growth with MALME-3M melanoma was 97.9%; in the assay on MDA-MB-231 breast it was 94.3%; in the assay on RXF 393 renal it was 121%; in the assay with SF-268 CNS, 107%; in the assay with SF-539 CNS it was 95.4%; in the assay with UACC-257 melanoma, 102%. Moreover, the growth in the assay with M14 melanoma was 110%.
With `Cc1ccc(/C=C/C(=N/N=C(N)N)c2ccccc2)cc1`, the growth with NCI-H23 lung was 31.3%; in the assay on NCI-H226 lung, 59.5%; in the assay on NCI-H322M lung, 41.1%; in the assay with HOP-62 NSCLC, 25.8%; with NCI-H460 lung it was 8.15% (active); in the assay with HOP-92 NSCLC, 13.9%. Also, the growth with NCI-H522 lung was 9.07% (active); with A549/ATCC NSCLC, 18.7%; in the assay on 786-0 renal it was 32.8%; in the assay with COLO 205 colon, -16.4% (active); in the assay on DU-145 prostate it was 2.48% (active); in the assay on K-562 leukemia, 11.7%. Besides, the growth is 40% in the assay on MALME-3M melanoma; 35.5% in the assay on MDA-MB-231 breast; -22.9% (active) with RXF 393 renal; 36.7% in the assay on SF-268 CNS; 3.64% (active) in the assay on SF-539 CNS; 54.5% in the assay on UACC-257 melanoma. For the same compound, in the assay with M14 melanoma, the growth is -24.4% (active).
